Compounds with a hit are over-represented: about 18% of the library has one in this group of screens.
KAT2A inh: qHTS Assay for Inhibitors of GCN5L2; Histone acetyltransferase KAT2A (Homo sapiens), Q92830; GCN5L2 HAT assay, ThioGlo1 CoA-SH fluorescence; Potency, µM (highest dose often 58.9 µM), without a hit: at the top dose activity change, negative = inhibition, most hits filed as inhibitors; hit rate 0.21% among 390,000; AID 504327, 2011
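Preincubate 20nM GCN5L2 with compound 15 min, RT → add 50uM ThioGlo1 + 75uM H3(1-25) + 70uM acetyl-CoA → read fluorescence 0 and 20 min. Primary qHTS; fluorescent artifacts likely.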
TDP1 cell noCPT: qHTS for Inhibitors of human tyrosyl-DNA phosphodiesterase 1 (TDP1): qHTS in cells in absence of CPT. DT40 Tdp1-/- hTDP1 cells, no CPT, ATP luminescence, 48 h. hit rate 15% among 420,000. Potency, µM (series often up to 46.2 µM), inactives show at the highest dose activity change, negative = growth inhibition, usual class: inhibitors. AID 686978, 2013; further: nearly all actives have a fitted effect of over 55% in size
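Chicken DT40 Tdp1-/- cells complemented with human TDP1, screened without camptothecin (DMSO vehicle only), 400 cells/well. Compounds pin-transferred, cells incubated at 37 °C for at least 48 hr. Growth read as ATP-dependent luminescence (CellTiter-Glo, 30 min at RT).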
VDR inhibitor: Inhibitors of the vitamin D receptor (VDR): qHTS | Vitamin D3 receptor (Homo sapiens), P11473 | VDR-SRC2-3 peptide fluorescence polarization, 2 h | Potency, µM, for inactives: max response, negative = inhibition, hits mostly inhibitors | hit rate 0.93% among 400,000 | AID 504847, 2011
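After 23 nl compound addition and a short centrifugation, plates sat for 2 hours at ambient temperature; polarization of fluorescence then indicated loss of VDR binding to peptide SRC2-3.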
TDP1 inh: qHTS Assay for Inhibitors of Tyrosyl-DNA Phosphodiesterase (TDP1). Tyrosyl-DNA phosphodiesterase 1 (Homo sapiens), Q9NUW8. recombinant TDP1, AlphaScreen DNA substrate cleavage. Potency, µM (highest dose often 130 µM), for inactives: top-dose activity change, negative = inhibition, usual class: inhibitors. hit rate 0.28% among 350,000; further: nearly all actives have a fitted effect of over 40% in size
Target sequence (Q9NUW8 whole entry, looked up): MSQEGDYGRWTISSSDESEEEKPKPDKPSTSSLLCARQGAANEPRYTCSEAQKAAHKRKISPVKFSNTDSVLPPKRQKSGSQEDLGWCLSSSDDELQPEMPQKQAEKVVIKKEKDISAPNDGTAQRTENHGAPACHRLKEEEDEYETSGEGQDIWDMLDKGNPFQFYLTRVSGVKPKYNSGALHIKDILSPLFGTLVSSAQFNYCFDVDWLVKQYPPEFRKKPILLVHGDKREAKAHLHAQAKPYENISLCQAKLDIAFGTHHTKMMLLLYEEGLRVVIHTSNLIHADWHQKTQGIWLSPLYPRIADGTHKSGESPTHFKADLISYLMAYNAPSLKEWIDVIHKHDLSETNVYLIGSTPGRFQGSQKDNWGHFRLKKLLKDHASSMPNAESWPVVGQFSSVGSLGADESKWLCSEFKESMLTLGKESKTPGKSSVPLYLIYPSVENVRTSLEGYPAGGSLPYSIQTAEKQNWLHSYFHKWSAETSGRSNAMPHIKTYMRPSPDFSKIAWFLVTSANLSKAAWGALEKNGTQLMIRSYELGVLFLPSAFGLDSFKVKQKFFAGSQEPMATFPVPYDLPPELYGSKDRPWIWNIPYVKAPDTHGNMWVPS
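Recombinant E. coli-expressed Tdp1 (1 nM) preincubated with compound 15 min at RT, then 5'-biotin/3'-phosphotyrosine-FITC DNA substrate (15 nM) added for 5 min. AlphaScreen beads (10 ug/ml) added, 10 min RT; tyrosine-FITC cleavage read as signal loss.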
PLK1 PBD block: qHTS for Inhibitors of PLK1-PDB (polo-like kinase 1 - polo-box domain): Primary Screen; hit rate 2.8% among 360,000; Plk1 PBD binding of FITC phosphopeptide, fluorescence polarization; AID 720504, 2013; Potency, µM, for the others: max response, negative = inhibition, usual class: inhibitors; Serine/threonine-protein kinase PLK1 (Homo sapiens), P53350; further: series mostly up to about 57 µM; nearly all actives have a fitted effect of over 65% in size
DT40 TDP1 CPT: qHTS for Inhibitors of human tyrosyl-DNA phosphodiesterase 1 (TDP1): qHTS in cells in presence of CPT. chicken DT40 Tdp1-/-;hTDP1 cells + 20 nM CPT, ATP luminescence, 48 h. Potency, µM (highest dose often 46.2 µM), for inactives: at the top dose activity change, negative = growth inhibition, usual class: inhibitors. hit rate 12% among 420,000; further: nearly all actives have a fitted effect of over 55% in size
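Chicken DT40 Tdp1-/- cells complemented with human TDP1, 400 cells/well, exposed to compounds plus 20 nM camptothecin for at least 48 h at 37 C; viability read as ATP content by CellTiter-Glo luminescence.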
Active calls of the source: *; [ ] = dose if it differs, or a comment. The call rests on the fitted dose curve; in most records, active means well fitted curve in the direction sought with a large enough effect; inconclusive means small, poorly fitted or top-dose-only effect, or another doubt; inactive means no such curve, though single readings can be large; an effect the other way counts as inactive or inconclusive. On the % scale 0 is the no-effect control and ±100 the full control effect; potency means the concentration at half of the fitted maximal effect.

`CC(=O)Nc1ccc(OCC(=O)NCCc2ccccc2)cc1` gave KAT2A inh -15%, TDP1 cell noCPT 9%, VDR inhibitor -6%, TDP1 inh 8%, PLK1 PBD block -7% and DT40 TDP1 CPT 18%.
For COc1cccc(OC)c1C(=O)NCCSC1CCCCC1 the results were KAT2A inh 0%, TDP1 cell noCPT 18µM*, VDR inhibitor inconclusive, TDP1 inh 6%, PLK1 PBD block 27µM* and DT40 TDP1 CPT 13µM*.
Cc1cccc(CNC(=O)c2ccccc2NC(=O)C2=CSCCO2)c1 was read as KAT2A inh -2%, TDP1 cell noCPT 2%, VDR inhibitor 0%, TDP1 inh 2%, PLK1 PBD block inconclusive and DT40 TDP1 CPT -14%.
`COc1ccc(S(=O)(=O)Nc2cc(-c3cn4ccc(C)cc4n3)ccc2C)cc1OC` gave KAT2A inh -11%, TDP1 cell noCPT 16µM*, VDR inhibitor 9%, TDP1 inh 2% and DT40 TDP1 CPT 16µM*.
Screening COc1ccc(NC(=S)NCCCCCC(=O)C[N+](=O)[O-])cc1 returned KAT2A inh -21%, TDP1 cell noCPT -3%, VDR inhibitor inconclusive, TDP1 inh 5%, PLK1 PBD block 24µM* and DT40 TDP1 CPT -20%.
Screening C#CCN(Cc1ccccc1)S(=O)(=O)C=C returned KAT2A inh 1%, TDP1 cell noCPT inconclusive, VDR inhibitor -19%, TDP1 inh -1%, PLK1 PBD block -9% and DT40 TDP1 CPT 25µM*.
Screening CCOC(=O)c1ccc(NC(=S)N(CCN(C)C)Cc2cccs2)cc1 returned KAT2A inh -10%, TDP1 cell noCPT inconclusive, VDR inhibitor 4%, TDP1 inh 0%, PLK1 PBD block -1% and DT40 TDP1 CPT 16µM*.
CC(=O)N(Cc1ccccc1)Cc1cn(CCC#N)nc1-c1cccc([N+](=O)[O-])c1 was read as KAT2A inh -12%, TDP1 cell noCPT -22%, VDR inhibitor 12%, TDP1 inh 8%, PLK1 PBD block 7% and DT40 TDP1 CPT 8%.
Screening NC(c1csc(Nc2ccc(C(=O)c3ccccc3)cc2)n1)c1ccccc1Cl (stereo not drawn) returned TDP1 cell noCPT inconclusive, PLK1 PBD block -16% and DT40 TDP1 CPT 21µM*.
Screening COc1ccccc1Cc1c(-c2ccc(C#N)cc2)nc2c(Cl)cc(C(F)(F)F)cn12 returned TDP1 cell noCPT 15µM*, PLK1 PBD block 9% and DT40 TDP1 CPT 23µM*.
Screening N#Cc1nc(-c2ccc(OCc3ccc(Cl)cc3)cc2)oc1N1CCCC1 returned TDP1 cell noCPT inconclusive, VDR inhibitor -18%, TDP1 inh 5% and DT40 TDP1 CPT -18%.
For COc1ccc(NC(=O)CCC(=O)N2CCCC2)c([N+](=O)[O-])c1 the results were KAT2A inh 1%, TDP1 cell noCPT 14%, VDR inhibitor 4%, TDP1 inh 3%, PLK1 PBD block -3% and DT40 TDP1 CPT 15%.
CCN(CC(=O)NCc1cccs1)C(=O)c1ccc(NS(=O)(=O)c2ccc(F)cc2)cc1 was read as KAT2A inh 0%, TDP1 cell noCPT -28%, VDR inhibitor -2%, TDP1 inh 1%[0.505 µM], PLK1 PBD block -1% and DT40 TDP1 CPT -1%.
Screening O=C(c1cc(C(F)(F)F)cc(C(F)(F)F)c1)N1CCC2(CC1)CCN(c1ccccc1)CC2 returned KAT2A inh -5%, TDP1 cell noCPT -10%, VDR inhibitor -1% and DT40 TDP1 CPT 6%.
Cc1ccc(NC(=O)c2ccc(NC(=O)C3CCCC3)cc2)c(C)c1 was read as TDP1 cell noCPT inconclusive, VDR inhibitor 1% and DT40 TDP1 CPT inconclusive.
Cn1cc(CC(=O)N2CCN(c3ccc(Cl)cc3)CC2)c2ccccc21 was read as KAT2A inh -2%, TDP1 cell noCPT 13µM*, VDR inhibitor 8%, TDP1 inh 9%, PLK1 PBD block 1% and DT40 TDP1 CPT inconclusive.
For CCc1c(C2CC2)ncn1Cc1cccc(-c2ccccc2)c1 the results were TDP1 cell noCPT 1.8µM*, PLK1 PBD block -4% and DT40 TDP1 CPT 1.8µM*.
CCOC(=O)C(=C1Nc2ccccc2N1)n1c(-c2cccnc2)nc2ccccc21 was read as TDP1 cell noCPT inconclusive, PLK1 PBD block -5% and DT40 TDP1 CPT 12µM*.
Screening COc1ccccc1C(CNC(=O)c1ccco1)N1CCCC1 (stereo not drawn) returned KAT2A inh 0%, TDP1 cell noCPT 4%, VDR inhibitor -16%, TDP1 inh 0%, PLK1 PBD block -4% and DT40 TDP1 CPT 5%.
For COc1ccccc1Nc1nc2c(S(=O)(=O)c3ccc(C(C)C)cc3)nnn2c2ccsc12 the results were KAT2A inh 2%, TDP1 cell noCPT -5%, VDR inhibitor -7%, TDP1 inh 0% and DT40 TDP1 CPT -4%.
`CC1(C(=O)NS(=O)(=O)C2CC2)CCCN(C(=O)c2ccccc2C(F)(F)F)C1` (stereo not drawn) gave TDP1 cell noCPT 5.8µM*, PLK1 PBD block -1% and DT40 TDP1 CPT 6.5µM*.
Screening Cc1ccc2nc(-c3ccccn3)[nH]c2c1 returned KAT2A inh -1%, TDP1 cell noCPT inconclusive, VDR inhibitor 12%, PLK1 PBD block 5% and DT40 TDP1 CPT inconclusive.

Screening data deposited in PubChem BioAssay by National Center for Advancing Translational Sciences (NCATS).
